High-throughput results: PubChem BioAssay, National Center for Advancing Translational Sciences (NCATS)
D2 PAM-1 – Beta-Arrestin HTS for Positive Allosteric Modulators of the Human D2 Dopamine Receptor: Potentiators | D(2) dopamine receptor (Homo sapiens), P14416 | DiscoveRx D2 beta-arrestin cells, luminescence, 90 min; 100% = 57 uM dopamine signal | potentiation, % (no concentration beside the values) | hit rate 0.23% among 360,000 | AID 624464, 2012; in the data active = potentiation above about 50%
Target sequence (P14416 whole entry, looked up): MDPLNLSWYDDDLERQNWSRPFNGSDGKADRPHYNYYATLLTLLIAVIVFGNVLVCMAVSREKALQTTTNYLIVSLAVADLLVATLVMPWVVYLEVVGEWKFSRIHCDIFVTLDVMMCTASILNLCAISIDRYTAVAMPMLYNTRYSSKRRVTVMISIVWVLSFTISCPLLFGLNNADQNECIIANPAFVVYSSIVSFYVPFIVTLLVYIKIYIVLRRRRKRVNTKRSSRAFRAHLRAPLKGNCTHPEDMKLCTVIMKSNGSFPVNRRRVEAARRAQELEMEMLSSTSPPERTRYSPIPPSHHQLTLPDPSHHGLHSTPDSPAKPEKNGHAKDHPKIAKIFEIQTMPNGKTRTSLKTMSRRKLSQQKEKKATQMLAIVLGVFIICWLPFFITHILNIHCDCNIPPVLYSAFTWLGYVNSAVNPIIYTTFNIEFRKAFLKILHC
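D2 cells co-treated with compound plus 50 nM dopamine (EC20) for 90 min at 37 deg C to detect potentiation. Beta-arrestin recruitment was read as enzyme-fragment luminescence after 1 h at ambient temperature. Full response was set by 57 uM dopamine.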
D2 PAM-2 – HTS Assay for Positive Allosteric Modulators of the Human D2 Dopamine Receptor: Primary Screen for Potentiators; potentiation, % at 10 µM; HEK293 T-REx D2, calcium flux, EC20 dopamine potentiation; hit rate 0.34% among 340,000; D(2) dopamine receptor (Homo sapiens), P14416; AID 485347, 2010;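 active = potentiation over 3 SD above the plate norm, cut at about 30% in these data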
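Tetracycline-induced HEK293 T-REx cells force-coupled to calcium signalling expressed D2; compounds were pin-added after a 10 s baseline, read kinetically 180 s, then an EC20 dopamine challenge followed with a further 180 s calcium read.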
D2 ag-1 – Beta-Arrestin HTS for Positive Allosteric Modulators of the Human D2 Dopamine Receptor: Agonists; activation, % (concentration not given with the values); DiscoveRx PathHunter D2 beta-arrestin, luminescence, 90 min; 100% = 57 uM dopamine signal; D(2) dopamine receptor (Homo sapiens), P14416; hit rate 0.084% among 360,000; in the data active = activation above about 40%
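DiscoveRx PathHunter D2 beta-arrestin cells (2,100/well) attached overnight, then compound-stimulated 90 min at 37 C in HBSS/10 mM HEPES/0.1% Tween-20 buffer; beta-galactosidase complementation read by luminescence after 1 h at ambient temperature. Dopamine 57 uM final (EC100) as control.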
D2 ag-2 – HTS Assay for Allosteric Agonists of the Human D2 Dopamine Receptor: Primary Screen for Agonists | D(2) dopamine receptor (Homo sapiens), P14416 | HEK293 T-REx D2 cells, calcium flux agonist mode | activation, % at 2 µM | hit rate 0.53% among 340,000 | AID 485358, 2010;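 active = activation over 3 SD above normal in the single-dose calcium agonist read, cut at about 30% in these data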
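Tetracycline-induced HEK293 Trex cells with D2 receptor force-coupled to calcium signaling, plated overnight at 30 C and loaded with no-wash calcium dye. Calcium flux read kinetically for 180 s after compound addition; responses flag agonists.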
D2 antagonist – HTS Assay for Allosteric Antagonists of the Human D2 Dopamine Receptor: Primary Screen for Antagonists. AID 485344, 2010. HEK293 TREx D2 cells, calcium flux, dopamine EC80. hit rate 2% among 340,000. inhibition, % at 10 µM. D(2) dopamine receptor (Homo sapiens), P14416; in the data active = inhibition above about 30%; inactive = below that, where a call was filed
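Tetracycline-induced HEK293 T-REx cells expressing D2 force-coupled to calcium signalling were dye-loaded, exposed to compound for 180 s, then challenged with an EC80 of dopamine; calcium flux was followed kinetically for a further 180 s.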
Numbers stand for hits. In the library only some 2.4% were active in any assay of this set; here they are far more common.

Results for COc1ccc(CN2CCN(Cc3ccco3)CC2)cc1 ?
D2 PAM-1: inactive; D2 ag-1: inactive

Results for Cc1ccc(C)c(OCCN2C(=O)NC3(CCc4ccccc4C3)C2=O)c1 (stereo not given) ?
D2 PAM-1: inactive; D2 PAM-2: inactive; D2 ag-1: inactive; D2 ag-2: inactive; D2 antagonist: 33

Results for Cc1ccccc1C(=O)n1nc(-c2ccco2)nc1NCc1cccs1 ?
D2 PAM-2: inactive; D2 ag-2: inactive

How did COc1cc(OC)c2c(-c3ccccc3)cc(=O)oc2c1C(CC(=O)N1CCN(c2ccccc2)CC1)c1ccc2c(c1)OCO2 (stereo not given) do in these assays?
D2 PAM-2: inactive; D2 ag-2: inactive; D2 antagonist: inactive

What do the screens show for `Cc1ccccc1C(=O)Nc1ccccc1C(=O)OCc1cc(=O)n2ccsc2n1`?
D2 PAM-2: inactive; D2 ag-2: inactive

What do the screens show for `O=C(NCc1cccs1)C(=O)NCC(c1ccco1)N1CCN(c2ccccc2)CC1` (stereo not given)?
D2 PAM-1: inactive; D2 PAM-2: inactive; D2 ag-1: inactive; D2 ag-2: inactive; D2 antagonist: inactive

What do the screens show for `CCOC(=O)NC(=O)c1cn(-c2ccc(OC)cc2)c(=O)[nH]c1=O`?
D2 PAM-1: inactive; D2 PAM-2: inactive; D2 ag-1: inactive; D2 ag-2: inactive; D2 antagonist: inactive

How did COc1ccc(C(CNC(=O)c2oc3cc(Br)ccc3c2C)N2CCCCC2)cc1 (stereo not given) do in these assays?
D2 PAM-1: inactive; D2 PAM-2: inactive; D2 ag-1: inactive; D2 ag-2: inactive; D2 antagonist: 61.5

Results for O=C(COc1ccc(Cl)cc1)Nc1ccc2c(c1)CCC2 ?
D2 PAM-1: inactive; D2 PAM-2: inactive; D2 ag-1: inactive; D2 ag-2: inactive; D2 antagonist: 39

What do the screens show for `COc1ccc(CN2CCC(=O)N([C@H](CO)c3ccccc3)CC2)cc1`?
D2 PAM-1: inactive; D2 PAM-2: inactive; D2 ag-1: inactive; D2 ag-2: inactive; D2 antagonist: 52

What do the screens show for `Cc1ccsc1/C=N/NC(=O)CNC(=O)c1cccc([N+](=O)[O-])c1C`?
D2 PAM-1: inactive; D2 PAM-2: inactive; D2 ag-1: inactive; D2 ag-2: inactive; D2 antagonist: inactive

How did Cc1ccc(NC(=O)c2ccc(Cl)cc2Cl)c(C(=O)c2ccccc2)c1 do in these assays?
D2 PAM-2: inactive; D2 ag-2: inactive

Results for CCCOc1cc(N)ccc1C(=O)OCCN(CC)CC ?
D2 PAM-1: inactive; D2 PAM-2: inactive; D2 ag-1: inactive; D2 ag-2: inactive; D2 antagonist: inactive

What do the screens show for `COc1ccc(S(=O)(=O)NC2CC2)cc1Cl`?
D2 PAM-1: inactive; D2 PAM-2: inactive; D2 ag-1: inactive; D2 ag-2: inactive; D2 antagonist: inactive

What do the screens show for `O=C(c1ccc(S(=O)(=O)Nc2ccccc2Cl)cc1)N1CCCC1`?
D2 PAM-1: inactive; D2 ag-1: inactive

Results for Cc1cc(NC(=O)CSc2nc(-c3ccco3)cc(C(F)(F)F)n2)no1 ?
D2 PAM-1: inactive; D2 PAM-2: inactive; D2 ag-1: inactive; D2 ag-2: inactive; D2 antagonist: 36.0

What do the screens show for `CCCOc1cccc(C(=O)NCCNC(=O)c2ccco2)c1`?
D2 PAM-1: inactive; D2 PAM-2: inactive; D2 ag-1: inactive; D2 ag-2: inactive; D2 antagonist: 57

How did COc1ccc(S(=O)(=O)Nc2ccc3c(c2)N(C(C)=O)CCC3)cc1OC do in these assays?
D2 PAM-1: inactive; D2 PAM-2: inactive; D2 ag-1: inactive; D2 ag-2: inactive; D2 antagonist: 34

How did CCN(CC)c1ccc(/C=N/NC(=O)CNC(=O)c2ccc3c(c2)OCCO3)cc1 do in these assays?
D2 PAM-1: inactive; D2 PAM-2: inactive; D2 ag-1: inactive; D2 ag-2: inactive; D2 antagonist: 33.0

How did CC(C)C[C@H]1CNC(=O)C(=O)N1CC1CCN(CC2CCC(C(C)(C)C)CC2)CC1 (stereo not given in full) do in these assays?
D2 PAM-1: inactive; D2 ag-1: inactive

How did COC(=O)c1cccc(NC(=O)CCc2cc(OC)c(OC)c(OC)c2)c1 do in these assays?
D2 PAM-1: inactive; D2 PAM-2: inactive; D2 ag-1: inactive; D2 ag-2: inactive; D2 antagonist: inactive

How did O=Cc1ccc2noc(-c3ccc(Cl)cc3)c2c1 do in these assays?
D2 PAM-1: 79.7; D2 ag-1: inconclusive

What do the screens show for `COC(=O)c1ccc(CNC(=O)C(C)N=C2NS(=O)(=O)c3ccccc32)cc1` (stereo not given)?
D2 PAM-1: inactive; D2 PAM-2: inactive; D2 ag-1: inactive; D2 ag-2: inactive; D2 antagonist: 44

Results for Cn1cccc([N+](=O)[O-])c1=O ?
D2 PAM-1: inactive; D2 ag-1: inactive

What do the screens show for `COc1c(O)c(O)c2oc(-c3ccccc3)cc(=O)c2c1OC`?
D2 PAM-1: inconclusive; D2 PAM-2: inactive; D2 ag-1: inactive; D2 ag-2: inactive; D2 antagonist: inactive

Results for NC(N)=N/N=C(\N=Nc1ccccc1)c1ccc(Cl)cc1 ?
D2 PAM-1: inactive; D2 ag-1: inactive

Results for Cc1nnc(SCC(=O)Nc2nccs2)s1 ?
D2 PAM-1: inactive; D2 PAM-2: inactive; D2 ag-1: inactive; D2 ag-2: inactive; D2 antagonist: 34

How did COc1ccc(-c2noc(-c3ccc(NCC4CCCO4)c([N+](=O)[O-])c3)n2)cc1 (stereo not given) do in these assays?
D2 PAM-2: inactive; D2 ag-2: inactive

What do the screens show for `COc1cccc(OC)c1C(=O)OCC(=O)N1CC(C)CC(C)C1` (stereo not given)?
D2 PAM-1: inactive; D2 PAM-2: inactive; D2 ag-1: inactive; D2 ag-2: inactive; D2 antagonist: 32.0

Results for O=C1C2CCCCN2C(=O)N1CCCCN1CCN(c2ccccc2Oc2ccccc2)CC1 (stereo not given) ?
D2 PAM-1: inactive; D2 PAM-2: inactive; D2 ag-1: inactive; D2 ag-2: inactive; D2 antagonist: 84

What do the screens show for `CCOC(=O)c1c(NC(=O)Cn2c(=O)oc3ccccc32)oc(C)c1C(C)=O`?
D2 PAM-1: inactive; D2 PAM-2: inactive; D2 ag-1: inactive; D2 ag-2: inactive; D2 antagonist: 31
